Measurements published in PubChem BioAssay (Tox21).
Results filed as inconclusive are left out. The source made the active and inactive calls. Unless noted, the call rests on the fitted dose curve.

Legend:
[1] = qHTS assay to identify small molecule antagonists of the vitamin D receptor (VDR) signaling pathway - cell viability counter screen (AID 743225; active means well fitted curve in the direction sought with a large enough effect in the repeat runs; an effect the other way counts as inactive or inconclusive; further: nearly all actives have a fitted effect of over 50% in size; further: potency means the concentration at half of the fitted maximal effect; on viability change, negative = cytotoxic: on the % scale 0 is the no-effect control and ±100 the full control effect)
Procedure, shortened: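 Cytotoxicity counter screen read by CellTiter-Glo luminescence (30 min, room temperature) in the same wells as the VDR-bla antagonist readout. HEK 293T VDR-UAS-bla cells had 16 h at 37C with compound and 3 nM (final) 1-alpha,25-dihydroxyvitamin D3, then 2 h with FRET substrate.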

[2] = qHTS assay to identify small molecule agonists of the NFkB signaling pathway (AID 1159509; active means well fitted curve in the direction sought with a large enough effect in the signal ratio in the repeat runs, not every such curve was filed as active; the % refers to the signal ratio; further: series mostly up to about 61 µM; on the % scale 0 is the no-effect control and ±100 the full control effect)
Procedure, shortened: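 Pathway activation was measured in ME-180 cells stably expressing beta-lactamase under NF-kB response element control. Substrate cleavage was read as the 460/530 nm emission shift after 5 hr compound incubation.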

[3] = qHTS assay to identify small molecule agonists of the NFkB signaling pathway - cell viability counter screen (AID 1159515); further: series mostly up to about 61 µM; on the % scale 0 is the no-effect control and ±100 the full control effect; nearly all actives have a fitted effect of over 55% in size
Procedure, shortened: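 ME-180 NFkB-bla cells, 2,000/well; overnight attach; compound 5 hr, 37 C/5% CO2; LiveBLAzer substrate 1.5 hr RT; then CellTiter-Glo in same wells, 30 min RT, luminescence read.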

[4] = qHTS assay to identify small molecule agonists of the endoplasmic reticulum stress response signaling pathway (AID 1159516; active means well fitted activation curve with a large enough effect in the signal ratio in the repeat runs, not every such curve was filed as active; the % refers to the signal ratio; further: on the % scale 0 is the no-effect control and ±100 the full control effect)
Procedure, shortened: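 HeLa ESRE-bla reporter line; cpd 5 h, 37 C/5% CO2; LiveBLAzer B/G FRET substrate 2 h RT; ex 405, em 460/530 nm.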

[5] = qHTS assay to identify small molecule agonists of the endoplasmic reticulum stress response signaling pathway - cell viability counter screen (AID 1159517);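 further: HeLa cells carrying an ER stress response element beta-lactamase reporter; series mostly up to about 61 µM; on the % scale 0 is the no-effect control and ±100 the full control effect; nearly all actives have a fitted effect of over 50% in size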
Procedure, shortened: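 ESRE-bla HeLa cells (1,500/well) were plated overnight at 37 C and exposed to compounds for 5 hr. After the 2 hr beta-lactamase substrate read, CellTiter-Glo went into the same wells, and luminescence was read after 30 min at room temperature.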

[6] = qHTS assay to identify small molecule antagonists of the retinoid-related orphan receptor gamma (ROR-gamma) signaling pathway - cell viability counter screen (AID 1159520; active means well fitted curve in the direction sought with a large enough effect in the repeat runs; an effect the other way counts as inactive or inconclusive; further: on the % scale 0 is the no-effect control and ±100 the full control effect; nearly all actives have a fitted effect of over 50% in size)
Procedure, shortened: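 Cytotoxicity was read from cellular ATP (CellTiter-Glo luminescence) after 16 hr at 37 C with 1 uM doxycycline induction. The inducer was added 2 hr after compound transfer to Tet-on ROR gamma CHO cells.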

[7] = molecular target: Nuclear receptor ROR-gamma (Homo sapiens) (UniProt P51449); assay: qHTS assay to identify small molecule antagonists of the retinoid-related orphan receptor gamma (ROR-gamma) signaling pathway (AID 1159521; active means well fitted curve in the direction sought with a large enough effect in the repeat runs; an effect the other way counts as inactive or inconclusive; further: nearly all actives have a fitted effect of over 50% in size; further: potency means the concentration at half of the fitted maximal effect)
Procedure, shortened: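 Antagonist read-out: drop in luminescence (ONE-Glo) from an RORE-LUC reporter in CHO cells with doxycycline-inducible ROR-gamma; 2 hr compound pretreatment, 1 uM doxycycline, 16 hr incubation at 37 C.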

[8] = qHTS assay to identify small molecule agonists of the AP-1 signaling pathway - cell viability counter screen (AID 1159525); further: nearly all actives have a fitted effect of over 55% in size
Procedure, shortened: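 Intracellular ATP by Cell Titer Glo luminescence (30 min, RT) in the same ME-180 AP-1-bla wells after the 5 h compound exposure at 37 °C. Normalised to tetra n-octyl ammonium bromide and DMSO controls.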

[9] = qHTS assay to identify small molecule agonists of the AP-1 signaling pathway (AID 1159526); further: on the % scale 0 is the no-effect control and ±100 the full control effect
[10] = qHTS assay to identify small molecule agonists of the vitamin D receptor (VDR) signaling pathway - cell viability counter screen (AID 743224; active means well fitted curve in the direction sought with a large enough effect in the repeat runs; an effect the other way counts as inactive or inconclusive; further: nearly all actives have a fitted effect of over 50% in size; further: potency means the concentration at half of the fitted maximal effect)
Procedure, shortened: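 Cytotoxicity counter screen: VDR-bla cells, 16 h compound exposure at 37C, 5% CO2; CellTiter-Glo luminescence, 30 min RT, same wells as bla read.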

Cc1ccc(Cl)cc1Cl
inactive: Potency [1] | outcome [2] | outcome [3] | outcome [4] | outcome [5] | outcome [6] | Potency [7] | Potency [8] | outcome [9]

Cn1cc(S(C)=O)c(=O)c2ccc(F)cc21 (configuration not stated)
inactive: Potency [10] | Potency [1] | outcome [2] | outcome [3] | outcome [4] | outcome [5] | Potency [7] | Potency [8] | outcome [9]

Cn1c(N)c(N=O)c(=O)n(C)c1=O
inactive: Potency [1] | outcome [2] | outcome [3] | outcome [4] | outcome [5] | outcome [6] | Potency [7] | Potency [8] | outcome [9]

CCCN(CCC)CCc1cccc2c1CC(=O)N2
inactive: Potency [1] | outcome [2] | outcome [3] | outcome [4] | outcome [5] | outcome [6] | Potency [7] | Potency [8] | outcome [9]

O=C(O)CN(CCOCCOCCN(CC(=O)O)CC(=O)O)CC(=O)O
inactive: viability change, negative = cytotoxic [1] 0.79% [at 0.628 µM] | activation [2] -0.0067% [at 0.628 µM] | activity, negative = cytotoxic [3] 7.66% [at 0.628 µM] | activation [4] 0.191% [at 0.628 µM] | activity change, negative = cytotoxicity [5] 11.3% [at 0.628 µM] | activity, negative = cytotoxicity [6] 0.0573% [at 0.349 µM] | activity change, negative = inhibition [7] 4.15% [at 0.35 µM] | viability change, negative = cytotoxic [8] -1.21% [at 0.29 µM] | activation [9] -6.2% [at 0.29 µM]

O=C1OC(=O)C2CCCCC12 (configuration not stated)
inactive: Potency [1] | outcome [2] | outcome [3] | outcome [4] | outcome [5] | outcome [6] | Potency [7] | Potency [8] | outcome [9]

CCO[Si](CCC1CCC2OC2C1)(OCC)OCC (configuration not stated)
inactive: Potency [1] | outcome [2] | outcome [3] | outcome [4] | outcome [5] | outcome [6] | Potency [7] | Potency [8] | outcome [9]

O=c1cc(-c2ccccc2)oc2ccccc12
inactive: Potency [1] | outcome [2] | outcome [3] | outcome [4] | outcome [5] | outcome [6] | Potency [8] | outcome [9]

C=C(C)CS(=O)(=O)O
inactive: Potency [1] | outcome [2] | outcome [3] | outcome [4] | outcome [5] | outcome [6] | Potency [7] | Potency [8] | outcome [9]

CCOc1ccc(C(=O)OCCN(CC)CC)cc1
inactive: Potency [1] | outcome [2] | outcome [3] | outcome [4] | outcome [5] | outcome [6] | Potency [7] | Potency [8] | outcome [9]

COC(=O)c1c(Cl)c(Cl)c(C(=O)OC)c(Cl)c1Cl
inactive: Potency [1] | outcome [2] | outcome [3] | outcome [4] | outcome [5] | outcome [6] | Potency [7] | Potency [8]

Nc1ccccc1S(=O)(=O)O
inactive: Potency [10] | outcome [2] | outcome [3] | outcome [4] | outcome [5] | Potency [7] | Potency [8] | outcome [9]

COC(=O)CCSCCC(=O)OC
inactive: Potency [10] | outcome [2] | outcome [3] | outcome [4] | outcome [5] | Potency [7] | Potency [8] | outcome [9]

N=C(N)c1ccc(OCCCOc2ccc(C(=N)N)cc2)cc1
inactive: Potency [1] | outcome [2] | outcome [3] | outcome [4] | outcome [5] | outcome [6] | Potency [7] | Potency [8] | outcome [9]

CN(C)CCCN1c2ccccc2CCc2ccc(Cl)cc21
active: Potency [10] 43.6 µM | Potency [1] 38.9 µM | Potency [7] 19.3 µM
inactive: outcome [2] | outcome [3] | outcome [4] | outcome [5] | outcome [6] | Potency [8]

N[C@@H](C(=O)N[C@@H]1C(=O)N2C(C(=O)O)=C(Cl)CS[C@H]12)c1ccccc1
inactive: viability change, negative = cytotoxic [1] -2.62% [at 6.95 µM] | activation [2] -0.195% [at 6.95 µM] | activity, negative = cytotoxic [3] 6.68% [at 6.95 µM] | activation [4] 4.99% [at 6.95 µM] | activity change, negative = cytotoxicity [5] 11.8% [at 6.95 µM] | activity, negative = cytotoxicity [6] 0.217% [at 8.39 µM] | activity change, negative = inhibition [7] 46.6% [at 8.39 µM] | viability change, negative = cytotoxic [8] 3.61% [at 6.97 µM] | activation [9] 0.719% [at 6.97 µM]

COc1ccc2c(c1)CCCC2=O
inactive: Potency [10] | Potency [1] | outcome [2] | outcome [3] | outcome [4] | outcome [5] | Potency [7] | Potency [8] | outcome [9]

NCCCNCCSP(=O)(O)O
inactive: viability change, negative = cytotoxic [1] 2.84% [at 6.95 µM] | activation [2] 0.134% [at 6.95 µM] | activity, negative = cytotoxic [3] 0.56% [at 6.95 µM] | activation [4] 0.0202% [at 6.95 µM] | activity change, negative = cytotoxicity [5] 10.1% [at 6.95 µM] | activity, negative = cytotoxicity [6] 4.74% [at 8.39 µM] | activity change, negative = inhibition [7] 18.8% [at 8.39 µM] | viability change, negative = cytotoxic [8] -1.42% [at 6.97 µM] | activation [9] -2.28% [at 6.97 µM]

NS(=O)(=O)c1cc(C(=O)NN2C[C@H]3[C@H]4CCC(C4)[C@H]3C2)ccc1Cl
inactive: Potency [10] | Potency [1] | outcome [2] | outcome [3] | outcome [5] | outcome [6] | Potency [7] | Potency [8] | outcome [9]

c1ccc([C@H]2CN3CCSC3=N2)cc1
inactive: Potency [1] | outcome [2] | outcome [3] | outcome [4] | outcome [5] | Potency [7] | Potency [8] | outcome [9]

CCN1CCC[C@H]1CNC(=O)c1c(O)c(Cl)cc(Cl)c1OC
inactive: Potency [1] | outcome [2] | outcome [3] | outcome [4] | outcome [5] | Potency [7] | Potency [8] | outcome [9]

OC1CCCCC1c1ccccc1 (configuration not stated)
inactive: Potency [10] | Potency [1] | outcome [2] | outcome [3] | outcome [4] | outcome [5] | Potency [7] | Potency [8] | outcome [9]
